Activity calls are given as the source filed them.

In experiment [1] the test system is PRMT1 (protein arginine N-methyltransferase 1). The experiment is described as follows: small molecules binding arginine methyltransferase PRMT1 – biochemical, small-molecule microarray, 635 nm fluorescence, primary screen (AID 1088).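 Note: binding of Prmt1 protein to compounds spotted on small-molecule microarray slides.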 Particulars: higher = more signal.
A short description of experiment [2]: growth effects on S. cerevisiae YJM789 – YJM789 clinical isolate, OD600, 24 h, basal, primary screen (AID 1089).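 Note: growth of clinical yeast isolate S. cerevisiae YJM 789 seeded 1000 cells per well; test concentration not given here.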 Conditions: higher = more signal, called active from +8 up or from −8 down.
A short description of experiment [3]: S. pombe growth modifiers, basal conditions – strain 972, OD600, 24 h, no modulator, primary screen (AID 1090).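 Note: basal condition with compound alone and no growth modifier present; test concentration not given here.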 Particulars: S. pombe 972 growth, higher = more signal, called active from +8 up or from −8 down.
Experiment [4] in a line: budding yeast growth modifiers under rapamycin – strain BY4716, OD600, 96 h, primary screen (AID 1091). Note: test concentration not given here. Particulars: S. cerevisiae BY4716 + rapamycin, higher = more signal, called active from +8 up or from −8 down.
Experiment [5] has as its target Torsin-1A-interacting protein 2 (Homo sapiens) (UniProt Q8NFQ8). The experiment is described as follows: small molecules binding lysate-expressed LULL1 – cell lysate, human LULL1 lysate, 635/667 nm fluorescence, primary screen (AID 1092).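 Note: probe is lysate of COS7 cells overexpressing human LULL1; score merges per-feature 667 nm fluorescence with signal-to-noise.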 Conditions: small-molecule microarray, hLULL1 lysate binding, 635 nm fluorescence; higher = more signal.
Experiment [6] can be described thus: optical density change of DRC41 E. coli – strain DRC41, OD650, 24 h, E. coli filamentation project, primary screen (AID 1093).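 Note: MC1000 strain lacking acrAB efflux and sulA so SOS filamentation is blocked; test concentration not given here.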 Particulars: E. coli DRC41 growth, higher = more signal, called active from +8 up or from −8 down.
Experiment [7] is described as follows: probe aLefty2 binding to arrayed compounds – biochemical, biotinylated probe, 635/667 nm fluorescence, primary screen (AID 1094).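 Note: score merges spot fluorescence near 667 nm with spot signal-to-noise ratio.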 Conditions: small-molecule microarray, higher = more signal.
The test system of experiment [8] is Noggin (protein binding on small-molecule microarray). Nature of the experiment: small molecules binding Noggin protein – biochemical, 635/667 nm fluorescence, primary screen (AID 1095).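 Note: score merges 667 nm feature fluorescence with signal to noise over triplicate slides.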 Particulars: 635 nm fluorescence, higher = more signal.
For experiment [9], the target named is Neurogenic locus notch homolog protein 3 (Homo sapiens) (UniProt Q9UM47). Nature of the experiment: small molecules binding NOTCH3 protein – biochemical, 635/667 nm fluorescence, primary screen (AID 1096). Conditions: small-molecule microarray, 635 nm fluorescence, higher = more signal.
Neurogenic locus notch homolog protein 3 (Homo sapiens), sequence (Q9UM47 whole entry, looked up): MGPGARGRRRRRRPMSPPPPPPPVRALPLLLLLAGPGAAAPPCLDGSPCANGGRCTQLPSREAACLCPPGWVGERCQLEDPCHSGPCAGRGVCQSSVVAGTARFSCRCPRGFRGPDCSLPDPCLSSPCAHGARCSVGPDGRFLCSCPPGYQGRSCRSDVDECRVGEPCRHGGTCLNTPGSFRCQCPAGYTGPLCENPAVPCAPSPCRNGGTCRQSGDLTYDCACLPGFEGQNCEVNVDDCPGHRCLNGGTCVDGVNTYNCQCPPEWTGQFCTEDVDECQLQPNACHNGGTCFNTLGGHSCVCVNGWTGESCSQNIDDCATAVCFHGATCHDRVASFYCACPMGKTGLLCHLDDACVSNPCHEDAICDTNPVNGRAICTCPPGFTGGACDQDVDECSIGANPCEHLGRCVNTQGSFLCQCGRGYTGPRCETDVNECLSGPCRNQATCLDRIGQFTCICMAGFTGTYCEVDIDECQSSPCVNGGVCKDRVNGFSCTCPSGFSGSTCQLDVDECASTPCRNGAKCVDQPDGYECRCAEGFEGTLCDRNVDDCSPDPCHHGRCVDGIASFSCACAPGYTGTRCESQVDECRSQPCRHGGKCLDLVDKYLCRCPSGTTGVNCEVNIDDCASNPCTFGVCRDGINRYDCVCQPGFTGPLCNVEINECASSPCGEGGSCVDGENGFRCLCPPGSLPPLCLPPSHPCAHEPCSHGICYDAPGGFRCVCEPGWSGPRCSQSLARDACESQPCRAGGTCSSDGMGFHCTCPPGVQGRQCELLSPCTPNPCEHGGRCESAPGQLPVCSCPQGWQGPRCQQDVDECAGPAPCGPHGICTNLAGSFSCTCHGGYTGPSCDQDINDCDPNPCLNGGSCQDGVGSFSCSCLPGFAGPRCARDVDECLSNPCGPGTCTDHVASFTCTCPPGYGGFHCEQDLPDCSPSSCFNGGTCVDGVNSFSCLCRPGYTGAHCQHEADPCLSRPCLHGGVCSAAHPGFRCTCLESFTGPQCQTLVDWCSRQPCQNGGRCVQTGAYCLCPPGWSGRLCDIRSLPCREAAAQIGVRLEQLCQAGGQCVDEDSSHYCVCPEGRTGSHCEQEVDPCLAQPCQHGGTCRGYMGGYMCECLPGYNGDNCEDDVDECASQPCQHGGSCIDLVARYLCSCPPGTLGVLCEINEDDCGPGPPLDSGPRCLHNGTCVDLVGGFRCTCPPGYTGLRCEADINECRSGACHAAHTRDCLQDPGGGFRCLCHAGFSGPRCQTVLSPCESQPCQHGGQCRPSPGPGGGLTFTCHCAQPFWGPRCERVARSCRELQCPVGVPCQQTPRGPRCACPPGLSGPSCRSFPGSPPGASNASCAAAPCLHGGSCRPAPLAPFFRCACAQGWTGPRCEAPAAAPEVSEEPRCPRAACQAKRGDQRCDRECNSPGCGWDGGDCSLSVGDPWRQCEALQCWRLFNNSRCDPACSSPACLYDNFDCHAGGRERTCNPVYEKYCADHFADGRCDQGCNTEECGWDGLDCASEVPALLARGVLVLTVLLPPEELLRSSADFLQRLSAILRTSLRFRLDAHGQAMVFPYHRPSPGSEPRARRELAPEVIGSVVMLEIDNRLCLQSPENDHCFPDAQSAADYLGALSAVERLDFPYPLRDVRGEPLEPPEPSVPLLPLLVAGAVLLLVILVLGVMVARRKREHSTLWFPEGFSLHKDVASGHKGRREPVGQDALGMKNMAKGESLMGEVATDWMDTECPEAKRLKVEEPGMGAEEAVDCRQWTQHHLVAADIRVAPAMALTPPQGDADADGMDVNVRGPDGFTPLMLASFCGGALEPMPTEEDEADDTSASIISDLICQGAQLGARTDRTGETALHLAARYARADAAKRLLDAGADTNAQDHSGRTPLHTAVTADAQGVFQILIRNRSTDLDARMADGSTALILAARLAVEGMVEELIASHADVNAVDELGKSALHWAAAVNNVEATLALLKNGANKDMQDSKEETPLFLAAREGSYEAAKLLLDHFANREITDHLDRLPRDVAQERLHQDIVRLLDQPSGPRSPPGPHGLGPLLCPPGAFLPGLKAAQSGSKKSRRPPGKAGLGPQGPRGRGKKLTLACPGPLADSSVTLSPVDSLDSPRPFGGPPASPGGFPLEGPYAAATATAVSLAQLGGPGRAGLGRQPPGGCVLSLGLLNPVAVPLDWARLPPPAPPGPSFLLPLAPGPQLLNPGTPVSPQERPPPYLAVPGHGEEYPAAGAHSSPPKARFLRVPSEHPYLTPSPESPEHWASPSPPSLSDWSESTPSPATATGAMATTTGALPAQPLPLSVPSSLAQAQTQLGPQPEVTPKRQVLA
The nature of experiment [10]: probe aEGFR binding to arrayed compounds – biochemical, biotinylated probe, 635/667 nm fluorescence, primary screen (AID 1097).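 Note: probe is a biotinylated anti-EGFR antibody binding compounds printed on slides; score combines fluorescence near 667 nm and signal to noise of each spot.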 Particulars: small-molecule microarray, higher = more signal.
The subject of experiment [11] is Plasmodium falciparum Sir2 (PF13_0152, Sir2A). Nature of the experiment: Plasmodium falciparum Sir2A binding compounds – biochemical, small-molecule microarray, 635 nm fluorescence, primary screen (AID 1098).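 Note: score merges spot fluorescence intensity with its signal-to-noise ratio.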 Particulars: fluorescence 635 nm, higher = more signal.
Experiment [12] can be described thus: probe aDKK1 binding to arrayed compounds – biochemical, biotinylated probe, 635/667 nm fluorescence, primary screen (AID 1099).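 Note: score merges 667nm spot fluorescence with signal to noise across triplicate slides; reference of the scale not given here.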 Particulars: small-molecule microarray, higher = more signal.
A short description of experiment [13]: probe aCHRDL2 binding to arrayed compounds – biochemical, biotinylated probe, 635/667 nm fluorescence, primary screen (AID 1100). Particulars: small-molecule microarray, higher = more signal.
Experiment [14] can be described thus: change in splice reporter luminescence, either direction, cell-based, HEK293, spliceosome inhibition project, primary screen (AID 1101).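 Note: HEK293 cells carrying a splicing-competent luciferase reporter gene; test concentration not given here.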 Particulars: HEK293 splicing luciferase reporter, 24 h, higher = more signal, called active from +8 up or from −8 down. Background: In a reporter assay the amount or activity of a reporter protein is the signal.
The target in experiment [15] is Fibroblast growth factor 10 (Homo sapiens) (UniProt O15520). Nature of the experiment: compounds binding fibroblast growth factor 10 – biochemical, small-molecule microarray, 635 nm fluorescence, primary screen (AID 1102). Conditions: FGF10 binding, fluorescence 635 nm, higher = more signal.
Fibroblast growth factor 10 (Homo sapiens), sequence (O15520 whole entry, looked up): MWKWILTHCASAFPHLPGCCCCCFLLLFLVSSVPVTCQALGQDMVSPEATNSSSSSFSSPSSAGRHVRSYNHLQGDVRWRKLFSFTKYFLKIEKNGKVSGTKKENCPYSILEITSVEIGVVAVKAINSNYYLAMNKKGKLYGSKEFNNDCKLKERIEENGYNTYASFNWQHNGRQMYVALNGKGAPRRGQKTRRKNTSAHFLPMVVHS
For experiment [16], the system named is glycogen synthase kinase-3 (GSK3A per assay name; protocol says GSK3B). The experiment is described as follows: compounds binding glycogen synthase kinase-3 – biochemical, small-molecule microarray, 635 nm fluorescence, GSK3A, primary screen (AID 1103). Note: the record names both GSK3A and GSK3B. Particulars: fluorescence 635 nm, higher = more signal.
The target in experiment [17] is Epidermal growth factor receptor (Homo sapiens) (UniProt P00533). The experiment is described as follows: compounds binding epidermal growth factor receptor – biochemical, small-molecule microarray, 635 nm fluorescence, primary screen (AID 1104).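 Note: score merges 667 nm emission intensity with spot signal to noise over triplicate slides.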 Particulars: EGFR binding, higher = more signal.
Epidermal growth factor receptor (Homo sapiens), sequence (P00533 whole entry, looked up): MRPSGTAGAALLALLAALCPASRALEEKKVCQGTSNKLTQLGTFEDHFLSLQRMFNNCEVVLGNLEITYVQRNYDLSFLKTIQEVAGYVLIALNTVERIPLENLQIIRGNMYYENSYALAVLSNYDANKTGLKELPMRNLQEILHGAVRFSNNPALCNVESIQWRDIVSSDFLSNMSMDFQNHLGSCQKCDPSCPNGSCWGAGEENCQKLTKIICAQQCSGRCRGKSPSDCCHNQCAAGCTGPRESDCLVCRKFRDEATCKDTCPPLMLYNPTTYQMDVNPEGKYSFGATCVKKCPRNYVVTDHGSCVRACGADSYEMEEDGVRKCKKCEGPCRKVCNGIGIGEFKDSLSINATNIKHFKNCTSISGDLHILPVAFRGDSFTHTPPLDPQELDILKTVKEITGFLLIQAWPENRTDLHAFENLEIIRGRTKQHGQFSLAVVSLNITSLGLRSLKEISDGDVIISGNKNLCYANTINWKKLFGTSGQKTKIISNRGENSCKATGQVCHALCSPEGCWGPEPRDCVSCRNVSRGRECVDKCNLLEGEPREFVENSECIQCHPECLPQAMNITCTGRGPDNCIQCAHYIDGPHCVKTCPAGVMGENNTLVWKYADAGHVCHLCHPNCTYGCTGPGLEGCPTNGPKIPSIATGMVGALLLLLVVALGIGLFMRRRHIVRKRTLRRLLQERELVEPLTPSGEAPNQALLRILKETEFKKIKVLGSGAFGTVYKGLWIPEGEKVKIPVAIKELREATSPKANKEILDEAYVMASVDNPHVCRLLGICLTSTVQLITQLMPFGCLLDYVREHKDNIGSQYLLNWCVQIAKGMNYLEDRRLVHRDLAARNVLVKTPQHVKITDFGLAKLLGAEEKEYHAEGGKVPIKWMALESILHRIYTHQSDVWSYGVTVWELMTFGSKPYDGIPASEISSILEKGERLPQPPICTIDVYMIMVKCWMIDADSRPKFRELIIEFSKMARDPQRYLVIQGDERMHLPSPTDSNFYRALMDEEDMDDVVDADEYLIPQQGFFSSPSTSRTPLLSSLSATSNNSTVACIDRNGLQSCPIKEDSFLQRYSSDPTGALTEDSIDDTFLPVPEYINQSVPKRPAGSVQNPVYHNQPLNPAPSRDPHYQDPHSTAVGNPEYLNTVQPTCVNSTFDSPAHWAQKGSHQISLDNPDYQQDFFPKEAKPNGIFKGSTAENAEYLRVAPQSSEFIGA
Experiment [18] addresses Follistatin-related protein 3 (Homo sapiens) (UniProt O95633). The experiment is described as follows: compounds binding follistatin-related protein 3 – biochemical, small-molecule microarray, 635 nm fluorescence, primary screen (AID 1105).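 Note: score merges emission near 667 nm and signal to noise per printed spot across three slides.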 Conditions: FSTL3 binding, higher = more signal.
Experiment [19] deals with Dickkopf-related protein 1 (Homo sapiens) (UniProt O94907). Nature of the experiment: small molecules binding DKK1 protein – biochemical, small-molecule microarray, 635 nm fluorescence scan, primary screen (AID 1106).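 Note: score merges emission near 667 nm with signal to noise over three replicate slides.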 Conditions: higher = more signal.
Dickkopf-related protein 1 (Homo sapiens), sequence (O94907 whole entry, looked up): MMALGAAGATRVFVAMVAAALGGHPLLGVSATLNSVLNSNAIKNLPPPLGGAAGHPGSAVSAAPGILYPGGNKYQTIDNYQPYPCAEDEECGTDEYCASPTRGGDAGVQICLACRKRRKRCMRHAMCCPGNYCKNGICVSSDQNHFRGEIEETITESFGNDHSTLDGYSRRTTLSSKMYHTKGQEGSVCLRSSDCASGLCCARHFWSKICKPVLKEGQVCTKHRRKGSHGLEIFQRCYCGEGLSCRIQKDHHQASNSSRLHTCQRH
For experiment [20], the system named is Inhibin beta A chain (activin A). Nature of the experiment: small molecules binding activin A – biochemical, small-molecule microarray, 635 nm fluorescence scan, primary screen (AID 1107).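 Note: mouse activin A protein probed at 4.33 µg/mL on printed slides; score merges bound-protein fluorescence near 667 nm with spot signal-to-noise.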 Conditions: INHBA, higher = more signal.

Torsin-1A-interacting protein 2 (Homo sapiens), sequence (Q8NFQ8 whole entry, looked up): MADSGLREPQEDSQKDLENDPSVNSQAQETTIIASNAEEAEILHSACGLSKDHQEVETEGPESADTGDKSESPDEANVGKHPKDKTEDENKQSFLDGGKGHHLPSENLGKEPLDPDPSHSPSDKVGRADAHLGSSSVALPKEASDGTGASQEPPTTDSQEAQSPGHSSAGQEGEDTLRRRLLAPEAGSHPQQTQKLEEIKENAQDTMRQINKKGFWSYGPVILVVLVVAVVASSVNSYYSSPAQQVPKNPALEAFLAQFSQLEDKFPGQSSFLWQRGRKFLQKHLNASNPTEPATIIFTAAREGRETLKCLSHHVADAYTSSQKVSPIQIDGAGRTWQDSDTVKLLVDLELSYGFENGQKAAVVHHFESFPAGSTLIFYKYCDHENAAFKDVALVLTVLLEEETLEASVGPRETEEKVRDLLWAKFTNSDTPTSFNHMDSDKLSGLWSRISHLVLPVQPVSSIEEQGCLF
Follistatin-related protein 3 (Homo sapiens), sequence (O95633 whole entry, looked up): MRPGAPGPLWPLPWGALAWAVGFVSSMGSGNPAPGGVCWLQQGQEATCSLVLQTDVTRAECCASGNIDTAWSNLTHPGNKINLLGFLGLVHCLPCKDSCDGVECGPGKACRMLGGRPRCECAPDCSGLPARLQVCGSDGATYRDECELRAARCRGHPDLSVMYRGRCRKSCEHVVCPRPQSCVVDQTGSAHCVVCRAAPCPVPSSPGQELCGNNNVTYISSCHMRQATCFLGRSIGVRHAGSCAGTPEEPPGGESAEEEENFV

For the compound `C[C@H]1CC[C@H]2C(=O)OC(CO)CN2[C@@H]1c1ccc(Br)cc1` (stereo not given in full), the composite z-score is 0.14 in experiment [1]; -0.467 in experiment [5]; -0.236 in experiment [7]; 0.0982 in [8]; -0.0249 in experiment [9]; -0.145 in experiment [10]. In addition, the composite z-score in [11] is -0.273; in experiment [12], -0.28; in experiment [13], -0.0574; in experiment [15], 0.0323; in experiment [16], -0.536; in [17], 0.242. Further, the composite z-score is -0.34 in experiment [18], -0.241 in [19] and 0.757 in experiment [20]. The z-score in experiment [2] is -0.276 (inactive); in experiment [3] it was -0.315 (inactive); in [4] it was 0.603 (inactive); in [6] it was 0.458 (inactive); in experiment [14], -0.522 (inactive).

On to `Cc1ccc(S(=O)(=O)N[C@@H]2COC(=O)[C@@H](C)COC(=O)CC=C[C@H]2C)cc1`, for which the composite z-score in [1] is -0.496; in [5], -0.548; in [7] it was -0.183; in experiment [8] it was 0.49; in experiment [9], 0.702; in [10], -0.182. Also, the composite z-score in [11] was 0.154; in experiment [12], -0.324; in [13] it was -0.352; in experiment [15], 0.424; in [16], 0.513; in [17] it was 0.545. Also, the composite z-score in experiment [18] was 0.66; in [19], 0.56; in experiment [20], 0.13. The z-score in [2] is 1.19 (inactive); in experiment [3], 0.227 (inactive); in [4], 1.02 (inactive); in [6], -0.266 (inactive); in experiment [14] it was 0.00914 (inactive).

Regarding `CO[C@H]1COC(=O)CC=C[C@@H](C)[C@H](OC)COC(=O)[C@@H]2CCCN2C(=O)CC=C[C@@H]1C`, the composite z-score in [1] is 1.12; in experiment [5], -0.328; in experiment [7], -0.229; in [8] it was 1.41; in [9], 0.716; in experiment [10], 0.0115. The composite z-score in experiment [11] was 0.686; in [12], -0.382; in [13] it was -1.14; in [15] it was 0.892; in experiment [16], 0.78; in [17], 1.13. The values for the composite z-score in experiment [18], in experiment [19] and in experiment [20] were 1.49, 1.16 and 1.13, respectively. The z-score in experiment [2] was 0.221 (inactive); in experiment [3], -0.0931 (inactive); in [4] it was -0.202 (inactive); in [6], 0.619 (inactive); in [14], 0.308 (inactive).

In the case of `CC(C)CON=C1C[C@@H](O)[C@@H](O)[C@@H]2[C@@H]3C(=O)N(c4cccc(Oc5ccccc5)c4)C(=O)[C@@H]3CC[C@@H]12`, the composite z-score in experiment [1] was 1.4; in experiment [5] it was 1.86; in experiment [7] it was -0.131; in experiment [8], 1.02; in experiment [9] it was 0.046; in [10], -0.109. The composite z-score was 1.13 in experiment [11]; -0.277 in experiment [12]; -0.446 in experiment [13]; 0.746 in [15]; 0.789 in [16]; 0.368 in [17]. Moreover, the results for the composite z-score in [18], in [19] and in [20] were 0.348, 0.195 and -0.163, respectively. Also, the z-score was -1.57 (inactive) in experiment [2]; 0.174 (inactive) in experiment [3]; -0.827 (inactive) in experiment [4]; -0.961 (inactive) in experiment [6]; -1.24 (inactive) in experiment [14].

Consider `COC(=O)CC=C[C@@H](C)[C@@H](C=NOC[C@H]1O[C@H](c2ccccc2)C=C[C@@H]1Oc1ccc(OC)cc1)NS(=O)(=O)c1ccc(C)cc1`, for which the composite z-score was -1.27 in [1]; -0.744 in experiment [5]; -0.0785 in [7]; -0.882 in experiment [8]; -0.939 in experiment [9]; -0.195 in [10]. Besides, the composite z-score is -0.611 in [11]; 0.0033 in [12]; 0.674 in experiment [13]; -0.858 in [15]; -1.78 in experiment [16]; -0.873 in [17]. Further, the composite z-score in experiment [18] is -1.2; in experiment [19], -0.462; in [20] it was 0.797. The z-score in experiment [2] is 0.0204 (inactive); in [3], 0.321 (inactive); in [4], -0.382 (inactive); in experiment [6] it was -0.513 (inactive); in experiment [14] it was 0.00198 (inactive).

The values above are taken from PubChem BioAssay.
